Screen size: about 16,000 compounds; about 4,000 (25%) were called active. Inconclusive results (about 26%) are left out. Only a sample is shown. Unmarked numbers belong to inactive results. Calls come from the whole dose curve; as a rule, active = well fitted curve in the direction sought with a large enough effect; inconclusive = small, poorly fitted or top-dose-only effect, or effect the other way; inactive = no such curve, though single readings can be large or run the other way.
% is set by controls: 0 for no effect and ±100 for the full control effect.

In this assay the target is Cytochrome P450 2C9 (Homo sapiens) (UniProt P11712). Description: Cytochrome panel assay with activity outcomes. The conditions noted are these: recombinant CYP, pro-luciferin dealkylation, luminescence, p450-cyp2c9; series mostly up to 57.1 µM; activity, negative = inhibition: at the top concentration.
Sequence of Cytochrome P450 2C9 (Homo sapiens) (P11712 whole entry, looked up): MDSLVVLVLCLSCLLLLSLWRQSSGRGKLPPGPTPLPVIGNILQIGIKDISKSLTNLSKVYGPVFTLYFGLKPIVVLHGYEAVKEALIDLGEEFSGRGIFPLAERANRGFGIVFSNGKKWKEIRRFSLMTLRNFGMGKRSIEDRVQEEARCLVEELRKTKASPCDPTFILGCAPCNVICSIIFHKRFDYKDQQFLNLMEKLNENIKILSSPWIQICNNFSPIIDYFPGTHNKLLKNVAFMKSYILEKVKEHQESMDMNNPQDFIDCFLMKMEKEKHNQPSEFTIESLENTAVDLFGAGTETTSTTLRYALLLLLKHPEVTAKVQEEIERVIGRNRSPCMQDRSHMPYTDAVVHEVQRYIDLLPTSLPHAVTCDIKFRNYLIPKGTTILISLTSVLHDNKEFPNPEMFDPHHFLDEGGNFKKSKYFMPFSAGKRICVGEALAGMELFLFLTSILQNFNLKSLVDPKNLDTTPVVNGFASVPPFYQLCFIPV
For the compound `C[C@@H]1/C=C\CC(=O)OC[C@H](C)C(=O)N[C@@H](C)C(=O)OC1`, the activity, negative = inhibition is 5.57% [at 11.4 µM]. For `Cc1ccc(C(C)C)n1C(=O)OC(C)(C)C`, the activity, negative = inhibition is 0.745% [at 11.4 µM]. `Cc1cccc(C)c1NC(=O)Nc1ccc(S(N)(=O)=O)cc1`: the activity, negative = inhibition was -4.33% [at 11.4 µM].

With `O=c1c2ccccc2nc(-c2ccc(Br)cc2)n1Cc1ccccc1`, the AC50 – broadly, the concentration giving half of the maximal activity seen – was 2510 nM (active). As to `COCc1nc2c([nH]1)c(=O)n(C)c(=O)n2CC(C)C`, the “activity, negative = inhibition” value was 2.72%. With `C[C@@H]1CC[C@@H]2C(=O)N3[C@@H](CC[C@@H](C)[C@@H]3c3ccc(-c4ccco4)cc3)C(=O)N2[C@H]1c1ccc(-c2ccco2)cc1`, the activity, negative = inhibition was -27.5% [at 11.4 µM]. Still for that read-out and setting: in the case of `COc1ccc(C(=O)N2CCC3(CC2)CN(C(=O)Nc2ccccc2)C3)cc1` it was 0.0177%; in that of `CC[C@@]1(O)C(=O)OCc2c1cc1n(c2=O)Cc2cc3c(CN(C)C)c(O)ccc3nc2-1`, -1.39% [at 11.4 µM]. On the same count and under the same terms, in the case of `CC[C@@H](CS(=O)(=O)O)[N+](=O)[O-]` it was 5.26% [at 11.4 µM]. In the case of `Cc1cccc(C(=O)N2CCN(c3ccc([N+](=O)[O-])c(NCc4ccco4)c3)CC2)c1`, the AC50 was 3550 nM (active).

As to `COc1ccccc1CN1CCC2(CCNCC2)CC1`, the “activity, negative = inhibition” value is -8.3%. Same read-out and setting: the figure for `CC(=O)N[C@@H]1CONC1=O` is -5.39% [at 11.4 µM]; for `NC(=O)c1ccccc1-c1nc(-n2ccnc2)c2ccccc2n1` it is 8.72% [at 2.29 µM]. Consider `C[C@H]1CN(S(=O)(=O)c2cccc3cnccc23)CCN1`, for which the AC50 result was “inactive”. For `O=C(O)/C=C/C(=O)Nc1ccc(F)cc1F`, the “activity, negative = inhibition” value was -8.84%.

For the compound `CCn1nc2cc(C(=O)NCC34CC5CC(CC(C5)C3)C4)ccc2c1OC`, the AC50 was 14100 nM (active). In the case of `O=C(NCCN1CCOCC1)c1csc2c1CCCCC2`, the “activity, negative = inhibition” value was 24.6%.

With `O=C(NCCc1ccc(Cl)cc1)C1CCN(S(=O)(=O)N2CCC3(CC2)OCCO3)CC1`, the concentration at half-maximal activity (AC50) is 7080 nM (active).

With `Cc1ccc(Nc2nc(-c3sc(NC(=O)c4ccc([N+](=O)[O-])cc4)nc3C)cs2)cc1`, the “activity, negative = inhibition” value is -23.8%. For the compound `CCOC(=O)C(C)(C)[C@H](O)C(C)C`, the activity, negative = inhibition was -6.81% [at 11.4 µM]. As to `COc1ncc2nc(C)c(=O)n(-c3ccccc3)c2n1`, the “activity, negative = inhibition” value was -12.6%. For the compound `CN1Cc2c(C(=O)OC(C)(C)C)ncn2-c2ccsc2C1=O`, the AC50 was 5010 nM (active).

`COc1ccccc1-c1ccc2ncnc(NCCNC(C)=O)c2c1`: the “activity, negative = inhibition” value is -2.65% [at 2.29 µM]. Still for that read-out and setting: in the case of `COc1ccc(C(O)c2nccn2Cc2ccccc2)cc1` (configuration not stated) it was -11.9%. Turning to `COc1ccc(Cc2c(N)nc(N)nc2N)cc1`, the “activity, negative = inhibition” value was 11.5%.

Turning to `CC(=O)OC[C@H]1O[C@@H](O/N=C\[C@@H](C)[C@H](OCc2ccccc2)C(C)C)[C@H](OC(C)=O)[C@@H](OC(C)=O)[C@H]1OC(C)=O`, the activity, negative = inhibition was 1.31% [at 11.4 µM]. On the same count and under the same terms, in the case of `Nc1ccc(C(=O)C[C@H](N)C(=O)O)cc1O` it was -13.6% [at 11.4 µM]. As for `C=CC[C@@H]1C=C[C@@H](O/N=C\C[C@@H]2C=C[C@H](OC(C)=O)[C@H](COC(C)=O)O2)[C@@H](CO)O1`, the activity, negative = inhibition was -4.4% [at 11.4 µM].

Take `NC[C@H]1O[C@H](n2cnc3c(N)ncnc32)C[C@@H]1O`: the activity, negative = inhibition was 11.4% [at 11.4 µM]. As to `CNc1nc(-c2ccoc2)nc2ccccc12`, the activity, negative = inhibition is 13% [at 2.29 µM]. `N[C@@H](Cc1cnc[nH]1)C(=O)O`: the “activity, negative = inhibition” value was 22.8%. On to `O=C(CSc1ncnc2nc[nH]c12)c1ccccc1`, for which the activity, negative = inhibition was -26.2% [at 11.4 µM]. As to `CCC(Sc1ncccc1C(=O)O)C(=O)N1CCOCC1` (configuration not stated), the “activity, negative = inhibition” value was -12%. `CCOc1c2ccc(C(=O)NCc3ccc4c(c3)OCO4)cc2nn1CC`: the AC50 is 14100 nM (active). Still for that read-out and setting: in the case of `CC1CCN(c2cc(N3CCC(C)CC3)c([N+](=O)[O-])cc2/C=C(\C#N)c2nn(-c3ccccc3)c(N)c2C#N)CC1` it was 224 nM (active). For `CC(=O)c1cc(CC=C(C)C)c(O)cc1O`, the AC50 is 2510 nM (active). `CC(=O)[C@@H]1CC[C@@H]2[C@@H]3C[C@H](C)C4=CC(=O)CC[C@@]4(C)[C@H]3[C@H](O)C[C@]21C`: the AC50 is 398 nM (active). `Cc1nonc1NC(=O)OCCN1CCOC1=O`: the “activity, negative = inhibition” value was -14.1%.

As to `O=C(N/N=C/c1ccccn1)c1ccco1`, the “activity, negative = inhibition” value is 61.6%.

`COc1ccc2[nH]cc(CCNc3nc(-c4ccccc4CN(C)C)nc4ccccc34)c2c1`: the activity, negative = inhibition is 10.1% [at 2.29 µM].

For the compound `Cc1cc(O)c(/C=N/Nc2cccc(Cl)c2)c(=O)o1`, the AC50 was 3160 nM (active). For `CCCCNC(=O)C1CC(=O)N(CCC(C)C)C1` (configuration not stated), the “activity, negative = inhibition” value is -21.3%. With `CNC(=S)NNC(=O)COc1ccccc1C`, the “activity, negative = inhibition” value is 32.9%. The same measure, in the same setting: the figure for `N#Cc1ccc(CN2CC[C@@]3(CCCN(C(=O)c4cc(C(F)(F)F)cc(C(F)(F)F)c4)C3)C2)cc1` is 12.4%. Consider `COc1cccc(-c2cncnc2NCc2cccs2)c1`, for which the half-maximal activity concentration (AC50) was 398 nM (active). Regarding `CSCC[C@H](NC(=O)CC(C)(C)C)c1nc2ccccc2[nH]1`, the half-maximal activity concentration (AC50) is 14100 nM (active). With `N[C@H](C(=O)O)[C@H](N)C(=O)O`, the “activity, negative = inhibition” value was 17.2% [at 11.4 µM]. Regarding `CCC(C)(C)n1nnnc1C(c1ccc(C)cc1)N1CCC(C)CC1` (configuration not stated), the AC50 was 28200 nM (active).

On to `O=C(CC(=O)NN=C1CCCC1)NCCc1ccccc1`, for which the “activity, negative = inhibition” value is -21.1%. Consider `Cc1c(CCO)c(=O)n(-c2ccccc2)n1S(=O)(=O)c1c(Cl)cc(Cl)cc1Cl`, for which the concentration at half-maximal activity (AC50) is 5010 nM (active). Turning to `C[C@@]12CC(=O)[C@@H]3[C@@H](CCC4=CC(=O)CC[C@]43C)[C@@H]1CC=C2CC(=O)O`, the activity, negative = inhibition was 4.34% [at 11.4 µM]. In the case of `O=C(OCc1ccc(Cl)cc1)c1ccccc1C(=O)c1ccccc1`, the AC50 was 4470 nM (active). As to `CCOC(=O)Cn1c(-c2ccccc2)nc2ccccc2c1=O`, the AC50 was 2000 nM (active). Regarding `O=S1(=O)N[C@H]2CC[C@@H]3NS(=O)(=O)N[C@H]4CC[C@H](N1)N4S(=O)(=O)N23`, the “activity, negative = inhibition” value is -6.3% [at 11.4 µM]. For `CCC(=O)Nc1ccccc1C(=O)OCC(=O)c1ccccc1`, the AC50 was 631 nM (active). On to `CCC(=O)Nc1ccccc1C(=O)OCC(=O)c1cccc2ccccc12`, for which the AC50 was 2240 nM (active). As to `COCCNc1nc(-c2cccc(OC)c2)nc2ccccc12`, the activity, negative = inhibition is -26.4% [at 2.29 µM].
